Screening data deposited in PubChem by several laboratories.
The list is not random: actives were taken first. Their share in the collection is about 3.9%.
BoNT F protease = BoNT F light chain protease inhibition. hit rate 0.22% among 360,000. inhibition, % at 10 µM. Multiplex microsphere protease cleavage assay, flow cytometry. AID 588497; in the data active = inhibition above about 35%, passing the limit was not always enough; inconclusive = no clear call, values can overlap the other calls
BH1578 lux ind = quorum light induction in luxS cqsA deficient V. cholerae | V. cholerae BH1578 lux reporter, luminescence, 6 h | activation, % at 18.7 µM | hit rate 0.16% among 350,000 | AID 588436; in the data active = activation mostly above about 9.7%, no sharp cut-off; inconclusive = no clear call, values can overlap the other calls; inactive = mostly below about 3.7%
Anthrax LF prot = blocks Bacillus anthracis lethal factor protease. P15917. multiplex microsphere protease cleavage assay, LF. inhibition, % at 10 µM. hit rate 0.12% among 360,000. AID 588501
Target sequence (P15917 whole entry, looked up): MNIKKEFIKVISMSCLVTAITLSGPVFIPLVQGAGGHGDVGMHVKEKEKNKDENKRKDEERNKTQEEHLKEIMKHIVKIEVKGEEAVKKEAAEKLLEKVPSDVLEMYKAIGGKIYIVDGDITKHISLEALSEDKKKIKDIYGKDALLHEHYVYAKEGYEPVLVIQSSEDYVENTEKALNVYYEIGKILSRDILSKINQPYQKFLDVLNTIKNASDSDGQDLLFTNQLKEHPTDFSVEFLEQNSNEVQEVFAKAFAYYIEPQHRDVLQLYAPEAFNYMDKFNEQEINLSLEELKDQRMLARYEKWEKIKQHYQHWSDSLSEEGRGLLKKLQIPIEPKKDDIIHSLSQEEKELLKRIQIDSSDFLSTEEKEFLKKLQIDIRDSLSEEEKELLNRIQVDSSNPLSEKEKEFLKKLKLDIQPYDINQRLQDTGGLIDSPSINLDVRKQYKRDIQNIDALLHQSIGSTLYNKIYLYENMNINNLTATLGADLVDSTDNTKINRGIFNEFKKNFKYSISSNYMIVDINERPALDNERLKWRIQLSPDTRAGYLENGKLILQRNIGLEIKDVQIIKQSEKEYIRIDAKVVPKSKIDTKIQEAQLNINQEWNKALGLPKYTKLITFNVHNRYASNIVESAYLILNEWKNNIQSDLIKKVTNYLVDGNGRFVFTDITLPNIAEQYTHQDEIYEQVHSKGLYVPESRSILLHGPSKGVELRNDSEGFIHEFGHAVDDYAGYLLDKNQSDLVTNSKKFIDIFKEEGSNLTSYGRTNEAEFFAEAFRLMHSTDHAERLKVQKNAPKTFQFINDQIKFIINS
MazEF act = MazEF (E. coli) toxin RNase activation; hit rate 0.32% among 350,000; activation, % at 20 µM; P0AE70; FAM/BHQ RNA-DNA oligo cleavage fluorescence, 5 h; in the data active = activation above about 50%
Autofluor counter = flagged as autofluorescent in microsphere protease counterscreen; AID 624483; compound autofluorescence counterscreen, microsphere flow cytometry; hits give high values; hit rate 3.1% among 360,000; fluorescence intensity (concentration not given with the values); in the data active = fluorescence intensity above about 16000; inconclusive = no clear call, values can overlap the other calls
BoNT-A LC inh2 = blocks Botulinum neurotoxin A light chain protease; hit rate 0.17% among 360,000; multiplex microsphere protease substrate cleavage, flow cytometry; inhibition, % at 10 µM
Each line names hits and unclear results; the compound was inactive in the other large screens. Rule as the data show it, unless noted: active = inhibition above about 30%; inconclusive = no clear call, values can overlap the other calls; inactive = below that.

CC(=O)c1ccc(OC2(C)CCN(Cc3cc4ccccc4[nH]3)C2)cc1 (stereo not given)	none (no result: MazEF act)
COc1cccc(-n2c(O)c(C=NCc3ccc4c(c3)OCO4)c(=O)[nH]c2=O)c1	Autofluor counter 22432
COc1ccc(NC(=O)c2ccc(C(=O)Nc3ccc(OC)cc3OC)cc2)c(OC)c1	none
COc1cccc2cc(/C(=N/O)c3ccc(Br)cc3)oc12	none
CCc1ccc(CNc2ccc3c(c2)ncn3CC)cc1	BoNT F protease inconclusive
Cc1cc(OCCSc2nnc(-c3cccs3)n2C)ccc1Cl	none
O=C1C2C3C=CC(C3)C2C(=O)N1c1n[nH]c(-c2ccccc2)n1 (stereo not given)	Autofluor counter 23080
CCN(CC)S(=O)(=O)c1cccc(-c2nnc(SC(C)C(=O)NCCC3=CCCCC3)o2)c1 (stereo not given)	Autofluor counter 22080
CSc1nc(NC(C)(C)C)nc(Oc2ccc(=O)[nH]n2)n1	Autofluor counter 19465
Cc1nn(CCOc2ccccc2)c(=O)n1-c1cccc(F)c1	Autofluor counter 16398
CCN(CC)c1ccc(C(=O)c2ccccc2C(=O)O)c(O)c1	Autofluor counter 23518, BoNT-A LC inh2 inconclusive
CCCCC(=O)NC(=S)Nc1ccc(NC(=O)C(C)C)c(OC)c1	none
COC(=O)Cc1c(C)nc2nc(-c3ccc(OC)cc3)[nH]n2c1=O	Autofluor counter 22942
CCCn1nc([N+](=O)[O-])c(C(C#N)c2nc3ccccc3o2)c(Cl)c1=O (stereo not given)	none
Clc1ccccc1Nc1c2c(nc3ncnn13)CCC2	Autofluor counter 21040
O=C(OCC#CCSc1nnc(-c2ccccc2)o1)c1ccco1	none
Cc1cc(C)nc(N2CCCC(C(=O)Nc3nnc(C)s3)C2)n1 (stereo not given)	none
Cc1cc2nc(-c3ccc(C#N)cc3)c(Cc3ccsc3)n2c(C)c1Br	none (no result: BH1578 lux ind, MazEF act)
CCN(CC(=O)Nc1ccc(N2CCOCC2)cc1)C(=O)COc1ccccc1OC	none
O=C(Nc1ccc(Cl)cc1)N[C@@H]1c2c(ccc3ccccc23)OC[C@@H]1CO	Autofluor counter 23698
S=c1[nH]nc(-c2ccco2)n1-c1ccc(Cl)cc1	none
CC(C)C(=O)Nc1cccc(-c2cnc3ccccc3n2)c1	Autofluor counter 20196
CCC(=O)N1CCN(c2ccc(Cl)cc2NC(=O)c2ccc3c(c2)OCCO3)CC1	none
CC(C)OCCCNC(=O)c1cccs1	Autofluor counter 22575
CSc1nc2ccsc2c(=O)n1-c1ccccn1	none
Cc1noc(C)c1S(=O)(=O)N1CCCC(C(=O)NCc2ccccc2Cl)C1 (stereo not given)	none
O=C1C2(CCCC13COC(c1ccc(O)cc1)OC3)COC(c1ccc(O)cc1)OC2 (stereo not given)	none (no result: BoNT F protease, BH1578 lux ind, Anthrax LF prot, Autofluor counter, BoNT-A LC inh2)
CCN(CC)S(=O)(=O)c1cccc(C(=O)N/N=C/c2ccc([N+](=O)[O-])o2)c1	none
COc1ccc(NC(=O)CCc2nnc3ccc(N4CCN(c5cccc(OC)c5)CC4)nn23)cc1	none
Cc1ccc(S(=O)(=O)N(C)C)cc1NC(=O)c1cc(C(C)(C)C)nn1Cc1ccccc1	none
CC(C)C(NC(=O)c1cccs1)c1nnc(SCC(=O)Nc2nccs2)n1C (stereo not given)	Autofluor counter 21406
c1ccc2c(c1)oc1c(Nc3ccc4c(c3)OCCO4)ncnc12	Autofluor counter 19956
Fc1ccc2c(c1)C1C=CCC1C(c1cc3c(cc1Br)OCO3)N2 (stereo not given)	Autofluor counter 19890, BoNT-A LC inh2 inconclusive
Cn1c(=O)c(NCCc2ccccc2)c2c3c(cccc31)C(=O)c1ccccc1-2	BoNT F protease 41, Anthrax LF prot 47, MazEF act 60, BoNT-A LC inh2 47 (no result: BH1578 lux ind)
COc1ccc(NC(C)=O)cc1NC(=O)CSc1nnc(-c2ccccc2)n1N	none
CN(C)c1nc(N(C)C)c2cnn(C)c2n1	none
COc1cccc(-c2nc(CS(=O)(=O)CC(=O)Nc3cc(F)ccc3F)c(C)o2)c1	none
CCOC(=O)c1cc(OC(=O)c2ccccc2)n(-c2ccccc2)n1	Autofluor counter 23849
COc1ncc(-c2ccc(N3C(c4ccc([N+](=O)[O-])cc4)=Cc4ccccc4C3CC(C)=O)cc2)cn1 (stereo not given)	none (no result: BH1578 lux ind, MazEF act)
Cc1ccc(S(=O)(=O)N2CCCCC2CCNC(=O)C(=O)Nc2ccccc2F)cc1 (stereo not given)	none
COc1ccc2c(c1OC)C(=O)OC2CC(=O)c1ccc2c(c1)OCO2 (stereo not given)	Autofluor counter 16170, BoNT-A LC inh2 inconclusive
C=C(C)C(C)(C#CCN1CCCC1)OC(C)=O (stereo not given)	Autofluor counter 18876
CC1CCN(S(=O)(=O)c2ccc3c(c2)C(Cl)(Cl)C(=O)N3)CC1	none
N#C/C(=C\C1=C(N2CCOCC2)C(=C/c2cccc([N+](=O)[O-])c2)/CC1)C(=O)Nc1ccccc1F	MazEF act active
CCNc1nc(NC(C)C)nc(NS(=O)(=O)c2ccc(Cl)cc2)n1	Autofluor counter 22725
Cc1cc2n(n1)C(c1ccccc1)CC(c1ccc(Br)cc1)=N2 (stereo not given)	none
N#CCc1ccc(NC(=O)c2cc(S(=O)(=O)N3CCOCC3)ccc2Cl)cc1	none
COc1ccc(NC(=O)c2cc(-c3ccc(OC)c(OC)c3)on2)cc1OC	Autofluor counter 23014
FC(F)(F)c1cc(Sc2ccccc2)nc(-c2ccccn2)n1	Autofluor counter 16298
FC(F)(F)Oc1ccccc1C(c1nnnn1C1CCCC1)N1CCN(C/C=C/c2ccccc2)CC1 (stereo not given)	none (no result: BH1578 lux ind, MazEF act)
N#CCc1ccc(NS(=O)(=O)c2cccs2)cc1	Autofluor counter 16560
S=c1[nH]nc(C2CCCCC2)n1/N=C/c1cccs1	Autofluor counter 23451, BoNT-A LC inh2 inconclusive
CCCC1=C(C(=O)OCC)C(/C=C/c2ccccc2)n2ncnc2N1 (stereo not given)	Autofluor counter 21846, BoNT-A LC inh2 inconclusive
Cc1ccc(Cc2c(-c3ccc(C)cc3)nc3c(Cl)cc(C(F)(F)F)cn23)cc1	none (no result: BH1578 lux ind, MazEF act)
O=C(Cc1cccc(C(F)(F)F)c1)NCc1ccc(Cl)cc1	none
CCOC(=O)C1=C(C)N(c2ccc(C)cc2)C(=O)/C1=C\c1cccs1	Autofluor counter 16417
Cc1cc(O)c(C(C[N+](=O)[O-])c2ccc(Cl)cc2Cl)c(=O)o1 (stereo not given)	Autofluor counter 17730
NC(=O)c1ccccc1N/C=C1\CCCCC1=O	none
Cc1nn(-c2ccccc2)c(C)c1C(=O)NCc1ccccc1F	none
CCCN1C(=O)/C(=C/c2c(NCCCOC(C)C)nc3c(C)cccn3c2=O)SC1=S	BoNT F protease 35, MazEF act 436
O=C(CSc1c2c(nc3cc(Cl)ccc13)CCCC2)NCCN1CCOCC1	none
COC(=O)[C@]12CCCCC=C1N(Cc1cccc3ccccc13)C(=O)[C@H](CC(=O)N1CCCC1)C2	none (no result: BH1578 lux ind, MazEF act)
O=C(COC(=O)c1ccccc1Br)NCCc1ccc(F)cc1	BoNT F protease 43
CN1CCN(c2ccc(NC(=O)c3ccc(-c4ccc(Cl)cc4)o3)cc2)CC1	none
C/C(=N/NC(=O)CNc1ccc(C)cc1)c1ccc(Br)s1	Autofluor counter 19958
CCCCCCCCC(NC(=O)c1ccc(C#N)cc1)C(=O)NCCC (stereo not given)	none
COC(=O)c1cc(C(=O)OC)cc(N2C(=O)CC(NNC(=O)c3ccccc3Br)C2=O)c1 (stereo not given)	Autofluor counter 17445
